The list is not random: actives were taken first. Their share in the collection is about 13%.
CHOP inh – inhibitors of CHOP promoter induction, primary screen, cell-based, unfolded protein response, luciferase reporter | actives 3.8% (n = 220,000) | inhibition, % at 10 µM | CHO-K1 CHOP-promoter luciferase, tunicamycin-induced, 15-18 h;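 active = compounds that reduced the stress-induced luciferase reporter signal by more than about 70% of percent inhibition, limit read from the data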
WT yeast gro inh – growth inhibition of WT strain, primary screen, mitochondrial fusion inhibitor project, WT and mutant strains, chemical genetic | mitochondrial fusion phenotypic screen | inhibition, % at 10 µM | actives 2.1% (n = 190,000) | AID 1362, 2008; in the data active = inhibition above about 58%; tested in S. cerevisiae
RAM network inh – inhibitors of the yeast RAM network, primary screen, dse1pr::URA3 reporter, 5-FOA selection; S. cerevisiae dse1pr::URA3 reporter, 5-FOA growth OD615, 2 d; analog-sensitive cbk1-as2 kinase mutant strain; actives 1.8% (n = 190,000); inhibition, % at 50 µM; AID 868, 2007;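 active = inhibition above a set limit, 3 SD over mean compound inhibition, cut at about 8.4% in these data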;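 also: inhibition rescues growth on 5-FOA so higher OD means more RAM inhibition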
L major viab – Leishmania major promastigote growth inhibition, primary screen; Leishmania major promastigotes, resazurin fluorescence viability; inhibition, % at 10 µM; actives 9% (n = 200,000); AID 1063, 2008; in the data active = inhibition above about 50%;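 also: promastigotes grown with compound for 44 hours at 28 °C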
Large screens that a line does not name were inactive.

C=C(C)C1Cc2c(C)nn(-c3ccccn3)c2C1 (configuration not stated)	WT yeast gro inh 66
O=C(O)CCNC(=O)CCCn1nnc2ccccc2c1=O	none (no result: WT yeast gro inh, RAM network inh, L major viab)
Cc1ccc(NC(=O)CCC(=O)N/N=C/c2cc([N+](=O)[O-])ccc2O)cc1	none
CC(C)(C)NC(=O)CCN(/N=C/c1ccc([N+](=O)[O-])o1)C1=NS(=O)(=O)c2ccccc21	L major viab 99.5
CC(Sc1nc(NC(C)(C)C)nc(N(C)C)n1)C(=O)Nc1ccccc1 (configuration not stated)	none
O=C(COc1ccccc1O)Nc1ccccc1Cl	none
CCOC(=O)C1CCN(C(=O)c2ccccc2NC(=O)c2ccc(Cl)cc2)CC1	none
O=[N+]([O-])c1nn(-c2ccc(Cl)cc2)n(O)c1=NCc1cccnc1	L major viab 96
Cc1ccccc1S(=O)(=O)N(CC(O)CN1C(=O)NC(C)(C)C1=O)c1ccccc1 (configuration not stated)	none (no result: WT yeast gro inh, RAM network inh, L major viab)
CC1CCCC(C)N1C(=O)COc1ccc(C(=O)Nc2ccccc2N2CCOCC2)cc1 (configuration not stated)	none
COc1ccc(NS(=O)(=O)c2ccc(C)c(NC(=O)NC3CCCCC3)c2)cc1	L major viab 99
O=C(/C=C/c1ccccc1Cl)NC(=S)Nc1ccccc1C(=O)NC1CCCCC1	L major viab 98
CCCCCCCCOC(=O)c1c(CSC(=N)N)n(C)c2cc(Br)c(OC(C)=O)cc12	CHOP inh 99.8 (no result: WT yeast gro inh, RAM network inh, L major viab)
Cc1cc(C)cc(NC(=S)NC2CC3CCCC(C2)N3CC(C)C)c1 (configuration not stated)	none
CCCCCC[n+]1c(-c2ccccc2)csc1Nc1ccccc1	WT yeast gro inh 69
COc1ccccc1Cn1c(=O)c2ccccc2n2c(Sc3ncnc4sccc34)nnc12	L major viab 89
CC(CCc1ccccc1)NC(=O)CN1CCN(Cc2ccccc2)C1=O (configuration not stated)	none
O=C(COC(=O)c1ccc(N2CCOCC2)c([N+](=O)[O-])c1)Nc1ccc2c(c1)OCO2	none
CCCCCn1c(SCCc2ccccc2)nc2c1c(=O)[nH]c(=O)n2C	CHOP inh 93
COc1ccc(C(C(=O)NCC2CCCO2)N(C(=O)CNC(=O)c2cccs2)c2ccc(C)cc2)cc1OC (configuration not stated)	none
O=C1Cc2ccccc2Sc2c(OCCN3CCCCC3)cccc21	L major viab 100
COc1ccc(Cl)cc1NC(=S)NNC(=O)C1(C)CC1(Cl)Cl (configuration not stated)	none
CCOc1ccc(C(=O)NC(=S)Nc2ccc(NC(=O)CC)cc2)cc1[N+](=O)[O-]	none
CCC(=O)NNC(=O)c1cc(COc2cc(Cl)cc(Cl)c2)on1	none (no result: WT yeast gro inh, RAM network inh, L major viab)
CCOc1ccc(NC(=S)Nc2cccc3cnccc23)cc1	WT yeast gro inh 58
Cc1cc2ncn(C(=O)c3c(-c4c(Cl)cccc4Cl)noc3C)c2cc1C	CHOP inh 74
Cc1cc(C)c(C#N)c(N2CCN(CCOc3ccc(Cl)cc3)CC2)n1	CHOP inh 75, WT yeast gro inh 65
CCN1CCN(CCCNC(=O)c2ccc(/C=C3/Sc4ccccc4N(Cc4ccccc4F)C3=O)cc2)CC1	L major viab 98
CN1CCN(Cc2nc3ccccc3c(=O)n2Cc2nc(-c3ccc([N+](=O)[O-])cc3)cs2)CC1	L major viab 100
O=C(NC1CCCCC1)c1ccccc1NC(=S)NC(=O)C1CCC1	none
CCOCCCNC(=O)c1cc2c(-c3ccc(Cl)cc3)nn(C)c2s1	RAM network inh 9.0
O=C(/C=C/c1ccccc1Cl)Nn1cnc2ccccc2c1=O	L major viab 79
COc1ccc(/C=C/C(=O)O)cc1S(=O)(=O)N1CCC(C)CC1	none (no result: WT yeast gro inh, RAM network inh, L major viab)
COc1ccc(OCCC(=O)NC2CCCCC2)cc1	none
O=C(NN(c1ccccc1)c1ccccc1)c1ccc([N+](=O)[O-])o1	L major viab 85
Cc1cccc2c(C(=O)N3CCN(C(=O)c4ccco4)CC3)cc(-c3cccc(Br)c3)nc12	WT yeast gro inh 81
O=C1N(Nc2ccccc2)C(c2ccc(Br)cc2)C12CCCC2 (configuration not stated)	CHOP inh 94
COc1ccc(C(=O)NC(=S)Nc2nc(C)cc(C)n2)cc1Br	none (no result: WT yeast gro inh, RAM network inh, L major viab)
CC(/C=C/c1ccccc1F)=N\NC(=O)c1cccc(F)c1	L major viab 90
CN(C)c1cccc(C(=O)OCC(=O)Nc2ccccc2-c2ccccc2)c1	none
c1ccc(-c2c(-c3ccccc3)n(Cc3ccco3)c3ncnc(NCCCn4ccnc4)c23)cc1	WT yeast gro inh 73, L major viab 100
CCOc1cc(C)c(S(=O)(=O)Nc2ccc(F)cc2)cc1C	CHOP inh 81.4, RAM network inh 13.4, L major viab 58.4
NC(=O)c1ccc(NC(=O)Cn2c(=O)n(-c3ccccc3)c(=O)c3oc4ccccc4c32)cc1	none
COc1cc(C2C(C(=O)/C=C/c3ccccc3)=C(O)C(=O)N2c2ccccn2)ccc1O (configuration not stated)	none
CCOC(=O)C1(S(=O)(=O)c2ccc(Cl)cc2)CCN(Cc2ccc(C)cc2)CC1	CHOP inh 74.3, WT yeast gro inh 71.8
O=C(CN1CCOCC1)Nc1nc(-c2ccc3c(c2)CCN3S(=O)(=O)c2ccccc2)cs1	L major viab 68
O=C(COc1ccccc1Br)NC1CCCC1	none
Cc1ccc(NC(=O)Nc2ccccc2)cc1[N+](=O)[O-]	none
O=[N+]([O-])c1ccc(CN2CCN(c3ccc4ccccc4n3)CC2)cc1	none
O=C(CCSc1nc(-c2ccc3c(c2)OCO3)cc(C(F)(F)F)n1)NCc1ccco1	RAM network inh 9.7
CSc1nc(-c2ccccc2)nc(N2CCOCC2)c1C(C)=O	none
CCCCN(C)CCC(=O)Nc1ccc2c(c1)CCC2	none
COc1ccc(CCn2c(SCCN3CCCCC3)nc3ccccc3c2=O)cc1OC	L major viab 99.9
O=[N+]([O-])c1ccc(N2CCC(=NOCc3ccc(Cl)cc3)CC2)cc1	RAM network inh 11
O=C(CSc1nn(-c2ccc(Cl)cc2)c(=S)s1)NCC1CCCO1 (configuration not stated)	none
COCCCNCCOCCSc1ccc(Cl)cc1	L major viab 98.5
CCN(CC)N=Nc1ccc(C(=O)O)cc1	L major viab 69
COc1ccc(C(=O)NC(=S)Nc2cc3oc4ccccc4c3cc2OC)cc1	CHOP inh 78
CC(C(O)C12CC3CC(CC(C3)C1)C2)N1CCCCC1 (configuration not stated)	none
O=C(COC(=O)c1cccc(S(=O)(=O)N2CCc3ccccc32)c1)NCc1ccco1	none
CCCCOc1ccc(C(C)NC(=O)CCS(=O)(=O)Cc2ccccc2F)cc1 (configuration not stated)	CHOP inh 70.7
O=S(=O)(c1ccc(NC(=S)NCCc2ccccc2)cc1)N1CCOCC1	L major viab 69
CCOc1ccc(N/C(SCc2cccc([N+](=O)[O-])c2)=C(/C#N)C(N)=O)cc1	none
CCN(CC(=O)Nc1cccc(C#N)c1)CC(=O)Nc1cccc(OC)c1	none
COc1ccc(-c2cc(-c3nnc(COC(=O)c4ccncc4)o3)c3ccccc3n2)cc1OC	none
O=c1c(Cl)c(N2CCCCC2)cnn1-c1nc2ccccc2[nH]1	L major viab 59.8
COCCCn1c(SCCc2ccccc2)nc2cc(OC)c(OC)cc2c1=N	L major viab 50.9
CN(C)Cc1ccccc1Sc1cccc2ccccc12	L major viab 97
Cc1cc(C(=O)CSc2nc(N)cc(N)n2)c(C)n1-c1cccc(C(F)(F)F)c1	L major viab 82

Assay outcomes deposited in PubChem by several laboratories.
